# Screening data: PubChem BioAssay, several laboratories
# Rows were chosen to be rich in hits. Some 2.8% of all compounds tested hit in one or more screens of this group.
# Rev-erbA mod: Rev-erb alpha (human) modulation; P20393; Rev-erbα–FITC-DNA binding, fluorescence polarization, 90 min; activity, % at 10 µM; 370,000 compounds, 0.79% hits; AID 1259318;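 active = activity above about 14%, limit read from the data; passing the limit was not always enough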;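 note: 0% = DMSO wells with 35 nM protein and 100% = DMSO wells with 750 nM protein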
# PG9 binder: binds the HIV-1 gp120 antibody PG9 | TR-FRET gp120-PG9 antibody binding | 360,000 compounds, 0.43% hits | inhibition, % at 6.7 µM; in the data active = inhibition above about 8.5%
# PP1 inh: counter-screen for PP5 inhibitors: inhibitors of human PP1-alpha; P62136; purified PP1alpha, OMFP fluorescence; inhibition, % at 6.7 µM; 320,000 compounds, 0.9% hits; AID 2235;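 active = inhibition above the mean inhibition of all tested compounds plus 3 SD, computed separately for each screening campaign, cut at about 15% in these data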
# PP5 primary: inhibitors of human protein phosphatase 5 (PP5); P53041; purified PP5c, OMFP substrate fluorescence; inhibition, % at 6.7 µM; 320,000 compounds, 0.18% hits; AID 1987;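 active = inhibition above the campaign's mean inhibition across all tested compounds plus 3 SD, cut at about 9.5% in these data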;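 note: 0% = DMSO only and 100% = 100 µM cantharidin control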
# JMJD2C inh: inhibitors of human GASC-1 (JMJD2C) demethylase. Q9H3R0. GST-JMJD2C(1-420) H3K9me3 demethylation, DELFIA europium. inhibition, % at 2.35 µM. 330,000 compounds, 0.069% hits;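 active = more than half of a compound's replicate wells show inhibition beyond 50%, single wells judged on their own value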;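 note: signal counts dimethyl H3K9 product captured on neutravidin plate; 0% = median of DMSO wells and 100% = 0.3 times that DMSO median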
# Target sequence (Q9H3R0 1-420 limits assumed): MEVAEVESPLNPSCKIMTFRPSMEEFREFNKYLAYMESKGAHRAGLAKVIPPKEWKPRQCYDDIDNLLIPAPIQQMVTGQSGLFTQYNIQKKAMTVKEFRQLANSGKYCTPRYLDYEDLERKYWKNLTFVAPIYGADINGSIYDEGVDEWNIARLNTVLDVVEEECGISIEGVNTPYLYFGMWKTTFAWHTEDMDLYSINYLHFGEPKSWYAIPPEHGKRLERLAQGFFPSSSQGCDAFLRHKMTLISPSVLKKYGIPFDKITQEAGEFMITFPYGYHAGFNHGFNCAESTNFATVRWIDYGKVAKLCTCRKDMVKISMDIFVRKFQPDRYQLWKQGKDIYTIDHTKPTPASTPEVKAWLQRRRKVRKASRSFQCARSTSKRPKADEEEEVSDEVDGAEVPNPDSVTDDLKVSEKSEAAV
# proKLK7 act: activates the human kallikrein-7 zymogen. 370,000 compounds, 0.9% hits. purified proKLK7, EDANS-DABCYL substrate fluorescence; 100% is mature enzyme control, 0% vehicle. activation, % at 7 µM. P49862. AID 652039;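 active = activation above the mean of all tested compounds plus 3 SD, computed per campaign excluding outliers beyond control limits, cut at about 13% in these data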
# NR1D1 mod conf: confirmation of modulators of human Rev-erb alpha DNA binding; shares compounds with Rev-erbA mod; Rev-erb alpha FITC-DNA binding, fluorescence polarization, 90 min; activation, % at 25 µM; 3,000 compounds, 61% hits; AID 1259319;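 active = activation at or above a set limit, or at least 3 SD above the negative control mean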;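 note: 0% = 35 nM protein with DMSO and 100% = 750 nM protein high control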
# RORg DNA counter: affects RORgamma DNA binding in a Rev-erb alpha counter-screen. shares compounds with Rev-erbA mod. purified RORgamma protein-FITC-DNA binding, fluorescence polarization. IC50, µM. 910 compounds, 8% hits. AID 1259320;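 active = Compounds whose fitted half-maximal concentration for disrupting protein-DNA binding is below 10 micromolar; the record names Rev-erb in its text, so the target is in doubt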
# Numbers without * were called inactive; i = inactive; x = not tested or not shown.
SMILES,Rev-erbA mod,PG9 binder,PP1 inh,PP5 primary,JMJD2C inh,proKLK7 act,NR1D1 mod conf,others
COc1cccc(/C=C2\CC3(OC(=O)c4ccc(F)cc4)CCCN2C3)c1 (centres undefined),1,x,x,x,x,0,x,
CCOc1ccc(N(CC(=O)Nc2ccc(OC)cc2)S(=O)(=O)c2c(C)noc2C)cc1,-1,1,-4,1,6,0,x,
Fc1ccc2nc(Nc3nc4cc5c(cc4s3)OCCO5)sc2c1,32*,-5,-1,4,-7,-16,39*,RORg DNA counter=>40
O=C(CSc1nc2ccccc2s1)CSc1nc2ccccc2s1,-2,-2,5,3,2,-1,x,
Cc1nc(N2CCN(c3ccccn3)CC2)c2c(C)c(C(=O)N3CCN(c4cccc(Cl)c4)CC3)sc2n1,73*,3,-5,-1,56,1,50*,RORg DNA counter=>40
COC(=O)[C@H](C)N(CCc1cn(Cc2ccccc2)nn1)S(=O)(=O)c1ccccc1Br,1,x,x,x,x,0,x,
COC(=O)c1cc(-c2c(C)noc2C)c(=O)n2c1CCC2,-6,x,x,x,x,0,x,
O=C(NN1C(=O)c2ccccc2NC12CCCCC2)c1ccccc1,6,0,1,3,21,3,x,
CCN(CC)C(=O)[C@H]1C[C@@H]2[C@H](C[C@@H](c3ccccc3)[C@H]1C)N(c1ccc(F)cc1)C(=O)N2CCCOc1ccccc1,-5,-1,x,x,x,1,x,
COC(=O)[C@]12C[C@H](CC(=O)NCc3ccccc3)C(=O)N(Cc3ccccc3)C1=C[C@H](C(C)(C)C)O[C@@H]2C,-10,1,x,x,x,0,x,
Cc1c(Br)ccc(NC(=O)Cn2nc(-c3cccs3)ccc2=O)c1C,50*,1,9,5,7,-5,42*,RORg DNA counter=>40
O=C1N[C@@H](Cc2ccccc2)C(=O)N2[C@@H]3N(S(=O)(=O)c4ccccc4)c4ccccc4[C@]3(Br)C[C@@H]12,0,-1,-2,0,-10,1,x,
CCOc1ccc(-n2c(COc3ccccc3)nnc2SCC(=O)Nc2ccc3c(c2)OCCO3)cc1,-7,x,x,x,x,0,x,
O=S1(=O)c2ccc(Br)cc2OC[C@@H](Cc2ccccc2)N1Cc1cn(CCC2OCCCO2)nn1,-6,x,x,x,x,1,x,
Cc1cc(-c2nc3cccnc3s2)ccc1NS(=O)(=O)c1ccc2c(c1)OCCO2,25*,2,-2,1,5,-259,-4,
CCOC(=O)N1CCN(C(=O)c2c[nH]c3ccc(S(=O)(=O)N(C)c4ccc(F)cc4)cc3c2=O)CC1,4,7,-3,0,-22,-12,x,
Cc1ccc2sc(NC(=O)CSc3nc(C)cc(C)c3C#N)nc2c1,29*,5,-1,1,-1,-8,6,
Cc1nn2c(N)c(-c3ccccc3)cnc2c1-c1ccccc1,19*,4,-2,1,7,0,3,
CCOC(=O)/C=C1/SCC(=O)N1CCOc1cccc(Br)c1,24*,-2,x,x,x,0,12*,
Cc1cc(C)c2c(n1)nn1c(N3CCN(c4ccccc4)CC3)cc(C)nc21,40*,7,-2,0,7,1,26*,
O=C(NCc1ccco1)c1ccc(Cn2c(=O)c3ccccc3n(Cc3cccc(F)c3)c2=O)cc1,53*,-1,5,-3,5,-1,37*,RORg DNA counter=i
Cn1cc(/C=C/c2cc[n+](C)cc2)c2cc(Cl)ccc21,165*,-8,-1,1,-35,5,140*,RORg DNA counter=>40
O=C(COc1ccc2c(-c3ccccc3)cc(=O)oc2c1)Nc1ccc(CCO)cc1,53*,6,13,2,0,-6,25*,
CN(C)c1ccc(C(=O)NCCc2ccccc2-c2ccccc2CCC(=O)NCc2ccccc2)cc1,9,x,x,x,x,0,x,
COc1ccc(-n2cc(C(=O)c3cc4ccccc4oc3=O)c(C(C)=O)n2)cc1,23*,0,2,0,0,0,9,
SMILES,Rev-erbA mod,PG9 binder,PP1 inh,PP5 primary,JMJD2C inh,proKLK7 act,NR1D1 mod conf,others
OCC(S)CS (centres undefined),10,x,x,x,x,x,x,
Cn1c(SCC(=O)Nc2ccccc2F)nnc1-c1cc2ccccc2o1,26*,0,0,-2,6,0,16,
CCCC(=O)Nc1ccc(-c2nc3cc(C)c(C)cc3o2)c(O)c1,17*,0,5,1,-11,-13,6,
COc1ccc(S[C@]2(C(=O)N(C)C)CC(=O)N(c3ccc(C#N)cc3)[C@@H]2c2ccc(OC)cc2)cc1,-3,x,x,x,x,2,x,
CC(=O)c1cc2c(cc1N/C(=N/S(=O)(=O)c1ccccc1)c1ccc(Cl)cc1)OCO2,90*,-4,-1,0,-12,0,48*,RORg DNA counter=>40
COc1ccc(S[C@]2(C(=O)N3CCN(c4ncccn4)CC3)CC(=O)N(P(=O)(OC)OC)[C@@H]2c2ccc(OC)cc2)cc1,11,x,x,x,x,0,x,
Cn1c(C(=O)NC2CCCCCC2)cc2c(=O)n(C)c3ccccc3c21,48*,0,-7,2,10,0,26*,
CCOc1cc(/C=C2/NC(=O)N(CC(=O)Nc3cccc(C)c3)C2=O)ccc1OC,-1,-1,-1,1,-27,0,x,
CN(C(=O)Nc1ccc(F)cc1)[C@H]1C[C@H]2c3[nH]c4ccccc4c3CCN2C(=O)[C@H]1CO,1,4,x,x,x,2,x,
CCOc1ccc(S(=O)(=O)N(C)c2ccc(OCC(=O)Nc3nc(-c4cc(OC)ccc4OC)cs3)cc2)cc1,25*,0,0,3,6,-1,30*,
Cc1ccc2nc(NCCc3ccc(Cl)cc3)c3nncn3c2c1,28*,-2,0,1,15,0,8,
CCc1nnc(NC(=O)c2ccc(S(=O)(=O)N3CCc4ccccc4C3)cc2)s1,-1,-1,-4,0,9,0,x,
COc1ccc(S[C@]2(C(=O)N(C)C)CC(=O)N(C(=O)c3ccccc3)[C@@H]2c2ccc(OC)cc2)cc1,0,x,x,x,x,0,x,
CCc1nnc(NC(=O)CSc2nnc(-c3ccccc3NC(=O)c3ccccc3)o2)s1,28*,1,-2,2,-9,0,7,
OCC1OC(Oc2cccc3ccccc23)C(O)C(O)C1O (centres undefined),26*,-2,-1,3,-5,0,-3,
CCCC1CCc2c(sc(NC(=O)c3cccs3)c2C(N)=O)C1 (centres undefined),26*,0,1,0,0,-1,7,
COc1ccc(S(=O)(=O)N2CCOCC2)cc1NC(=O)c1cccc(-n2cccc2)c1,-33,-1,7,0,3,0,x,
O=S1(=O)c2ccc(N3CCN(Cc4ccccc4F)CC3)cc2Oc2ccccc2CN1Cc1cn(Cc2cccc(C(F)(F)F)c2)nn1,11,x,x,x,x,-1,x,
CC(=O)Nc1ccc(O)c(-c2nc3ccccc3s2)c1,231*,2,4,4,3,-153,385*,RORg DNA counter=>40
